{"source": "PubChem BioAssay AID1159580", "about": "(chemical genetic matrix, 2015)", "assay": "chemical genetic growth profiling, strain panel (AID 1159580);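 further: tested at 20 µM; growth read once vehicle control cultures reached saturation at 30 °C; 1 = growth at the plate median or of vehicle wells; lower values mean less growth of the strain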", "conditions": "S. cerevisiae deletion strains, growth OD", "note": "Hit rate of the full screen: of about 5,500 compounds, about 2,000 (36%) were called active. About 18% were inconclusive and are not listed. The list shows a part of the results. A number with no mark means an inactive call. No stated cut-off is given here; in the data, active means normalized growth mostly below about 0.91 (no sharp cut-off); inconclusive means no clear call, values can overlap the other calls; inactive means mostly above about 0.92.", "data": [{"smiles": "CCC(C)C(=O)O[C@H]1C[C@H](O)C=C2C=C[C@H](C)[C@H](CC[C@@H](O)C[C@@H](O)CC(=O)O)C21", "note": "(some centres not stated)", "values": [{"measurement": "normalized growth", "setting": "locus YAL021C, strain ccr4, active compounds read low", "result": 1.02}, {"measurement": "normalized growth", "setting": "locus YAL026C, strain drs2, active compounds read low", "result": 1.03}, {"measurement": "normalized growth", "setting": "locus YAL030W, strain snc1, active compounds read low", "result": 1}, {"measurement": "normalized growth", "setting": "locus YBL061C, strain skt5, active compounds read low", "result": 1.01}, {"measurement": "normalized growth", "setting": "locus YBR009C, strain hhf1, active compounds read low", "result": 0.966}, {"measurement": "normalized growth", "setting": "locus YBR023C, strain chs3, active compounds read low", "result": 1.02}, {"measurement": "normalized growth", "setting": "locus YBR171W, strain sec66, active compounds read low", "result": 1}, {"measurement": "normalized growth", "setting": "locus YBR231C, strain swc5, active compounds read low", "result": 0.976}, {"measurement": "normalized growth", "setting": "locus YBR279W, strain paf1, active compounds read low", "result": 1.02}, {"measurement": "normalized growth", "setting": "locus YCL011C, strain gbp2, active compounds read low", "result": 1.02}, {"measurement": "normalized growth", "setting": "locus YCL016C, strain dcc1, active compounds read low", "result": 1.03}, {"measurement": "normalized growth", "setting": "locus YCL061C, strain MRC1, active compounds read low", "result": 1.01}, {"measurement": "normalized growth", "setting": "locus YCL069W, strain vba3, active compounds read low", "result": 1.01}, {"measurement": "normalized growth", "setting": "locus YCR088W, strain abp1, active compounds read low", "result": 1}, {"measurement": "normalized growth", "setting": "locus YDL005C, strain med2, active compounds read low", "result": 1.03}, {"measurement": "normalized growth", "setting": "locus YDL040C, strain nat1, active compounds read low", "result": 0.993}, {"measurement": "normalized growth", "setting": "locus YDR001C, strain nth1, active compounds read low", "result": 1.01}, {"measurement": "normalized growth", "setting": "locus YDR069C, strain doa4, active compounds read low", "result": 1.01}, {"measurement": "normalized growth", "setting": "locus YDR137W, strain rgp1, active compounds read low", "result": "1.3 [resistant] (active)"}, {"measurement": "normalized growth", "setting": "locus YDR159W, strain sac3, active compounds read low", "result": 0.937}, {"measurement": "normalized growth", "setting": "locus YDR195W, strain ref2", "result": 0.952}, {"measurement": "normalized growth", "setting": "locus YDR297W, strain sur2, active compounds read low", "result": 1.01}, {"measurement": "normalized growth", "setting": "locus YDR334W, strain swr1, active compounds read low", "result": 0.994}, {"measurement": "normalized growth", "setting": "locus YDR335W, strain msn5, active compounds read low", "result": 1.02}, {"measurement": "normalized growth", "setting": "locus YDR392W, strain spt3, active compounds read low", "result": 0.987}, {"measurement": "normalized growth", "setting": "locus YEL003W, strain gim4, active compounds read low", "result": 1.02}, {"measurement": "normalized growth", "setting": "locus YEL037C, strain rad23, active compounds read low", "result": 1.02}, {"measurement": "normalized growth", "setting": "locus YEL061C, strain CIN8 (second series), active compounds read low", "result": 0.986}, {"measurement": "normalized growth", "setting": "locus YER015W, strain faa2, active compounds read low", "result": 1}, {"measurement": "normalized growth", "setting": "locus YER016W, strain bim1, active compounds read low", "result": 1.06}, {"measurement": "normalized growth", "setting": "locus YER111C, strain swi4, active compounds read low", "result": 1.02}, {"measurement": "normalized growth", "setting": "locus YER155C, strain BEM2 (second series), active compounds read low", "result": 1.02}, {"measurement": "normalized growth", "setting": "locus YFR010W, strain ubp6, active compounds read low", "result": 0.995}, {"measurement": "normalized growth", "setting": "locus YGL167C, strain pmr1, active compounds read low", "result": 1}, {"measurement": "normalized growth", "setting": "locus YGL173C, strain kem1, active compounds read low", "result": 1.02}, {"measurement": "normalized growth", "setting": "locus YGL227W, strain vid30, active compounds read low", "result": 1}, {"measurement": "normalized growth", "setting": "locus YGL240W, strain doc1, active compounds read low", "result": 1.04}, {"measurement": "normalized growth", "setting": "locus YGL253W, strain hxk2, active compounds read low", "result": 1.02}, {"measurement": "normalized growth", "setting": "locus YHR013C, strain ard1, active compounds read low", "result": 1.02}, {"measurement": "normalized growth", "setting": "locus YHR027C, strain rpn1, active compounds read low", "result": 1.01}, {"measurement": "normalized growth", "setting": "locus YHR030C, strain SLT2, active compounds read low", "result": 0.977}, {"measurement": "normalized growth", "setting": "locus YHR079C, strain IRE1, active compounds read low", "result": 0.975}, {"measurement": "normalized growth", "setting": "locus YHR142W, strain chs7, active compounds read low", "result": 1.02}, {"measurement": "normalized growth", "setting": "locus YJL092W, strain hpr5, active compounds read low", "result": 1.01}, {"measurement": "normalized growth", "setting": "locus YJL095W, strain BCK1 (second series), active compounds read low", "result": 1.02}, {"measurement": "normalized growth", "setting": "locus YJL095W, strain BCK1, active compounds read low", "result": 0.965}, {"measurement": "normalized growth", "setting": "locus YJL115W, strain asf1, active compounds read low", "result": 1.01}, {"measurement": "normalized growth", "setting": "locus YJL129C, strain trk1, active compounds read low", "result": 1.02}, {"measurement": "normalized growth", "setting": "locus YJL154C, strain vps35, active compounds read low", "result": 1.01}, {"measurement": "normalized growth", "setting": "locus YJL164C, strain tpk1, active compounds read low", "result": 1.01}, {"measurement": "normalized growth", "setting": "locus YJL166W, strain qcr8, active compounds read low", "result": 0.992}, {"measurement": "normalized growth", "setting": "locus YJL187C, strain SWE1, active compounds read low", "result": 1.01}, {"measurement": "normalized growth", "setting": "locus YJR066W, strain TOR1, active compounds read low", "result": 0.907}, {"measurement": "normalized growth", "setting": "locus YKL160W, strain elf1, active compounds read low", "result": 1.05}, {"measurement": "normalized growth", "setting": "locus YKR026C, strain gcn3, active compounds read low", "result": 0.99}, {"measurement": "normalized growth", "setting": "locus YKR091W, strain srl3, active compounds read low", "result": 1}, {"measurement": "normalized growth", "setting": "locus YLL001W, strain dnm1, active compounds read low", "result": 0.961}, {"measurement": "normalized growth", "setting": "locus YLL026W, active compounds read low", "result": 1}, {"measurement": "normalized growth", "setting": "locus YLL041C, strain sdh2, active compounds read low", "result": 0.991}, {"measurement": "normalized growth", "setting": "locus YLR027C, strain aat2, active compounds read low", "result": 1}, {"measurement": "normalized growth", "setting": "locus YLR113W, strain HOG1, active compounds read low", "result": 1}, {"measurement": "normalized growth", "setting": "locus YLR221C, strain rsa3, active compounds read low", "result": 0.998}, {"measurement": "normalized growth", "setting": "locus YLR258W, strain gsy2, active compounds read low", "result": 1.03}, {"measurement": "normalized growth", "setting": "locus YLR262C, strain YPT6 (second series), active compounds read low", "result": 1.12}, {"measurement": "normalized growth", "setting": "locus YLR320W, strain mms22, active compounds read low", "result": 0.963}, {"measurement": "normalized growth", "setting": "locus YLR342W, strain FKS1, active compounds read low", "result": 1.02}, {"measurement": "normalized growth", "setting": "locus YLR357W, strain rsc2, active compounds read low", "result": 1}, {"measurement": "normalized growth", "setting": "locus YLR370C, strain arc18, active compounds read low", "result": 1.02}, {"measurement": "normalized growth", "setting": "locus YLR384C, strain iki3, active compounds read low", "result": 0.991}, {"measurement": "normalized growth", "setting": "locus YML120C, strain ndi1, active compounds read low", "result": 1.02}, {"measurement": "normalized growth", "setting": "locus YMR058W, strain fet3, active compounds read low", "result": 1.01}, {"measurement": "normalized growth", "setting": "locus YMR125W, strain sto1, active compounds read low", "result": 1.04}, {"measurement": "normalized growth", "setting": "locus YMR129W, active compounds read low", "result": 1}, {"measurement": "normalized growth", "setting": "locus YMR205C, strain PFK2, active compounds read low", "result": 0.972}, {"measurement": "normalized growth", "setting": "locus YMR231W, strain pep5, active compounds read low", "result": 1}, {"measurement": "normalized growth", "setting": "locus YNL071W, strain lat1, active compounds read low", "result": 1}, {"measurement": "normalized growth", "setting": "locus YNL183C, strain NPR1, active compounds read low", "result": 0.902}, {"measurement": "normalized growth", "setting": "locus YNL209W, strain ssb2, active compounds read low", "result": 1.01}, {"measurement": "normalized growth", "setting": "locus YNL248C, strain rpa49, active compounds read low", "result": 1.03}, {"measurement": "normalized growth", "setting": "locus YNL322C, strain KRE1 (second series), active compounds read low", "result": 1.06}, {"measurement": "normalized growth", "setting": "locus YNR049C, strain mso1, active compounds read low", "result": 1.01}, {"measurement": "normalized growth", "setting": "locus YOR001W, strain rrp6, active compounds read low", "result": 0.992}, {"measurement": "normalized growth", "setting": "locus YOR070C, strain gyp1, active compounds read low", "result": 1}, {"measurement": "normalized growth", "setting": "locus YOR080W, strain dia2, active compounds read low", "result": 0.999}, {"measurement": "normalized growth", "setting": "locus YOR083W, strain WHI5, active compounds read low", "result": 1.01}, {"measurement": "normalized growth", "setting": "locus YOR106W, strain vam3, active compounds read low", "result": 1.04}, {"measurement": "normalized growth", "setting": "locus YOR231W, strain MKK1, active compounds read low", "result": 0.954}, {"measurement": "normalized growth", "setting": "locus YOR265W, strain rbl2, active compounds read low", "result": 1}, {"measurement": "normalized growth", "setting": "locus YOR270C, strain vph1, active compounds read low", "result": 0.946}, {"measurement": "normalized growth", "setting": "locus YOR290C, strain snf2, active compounds read low", "result": 1.05}, {"measurement": "normalized growth", "setting": "locus YPL051W, strain arl3, active compounds read low", "result": 1.06}, {"measurement": "normalized growth", "setting": "locus YPL078C, strain atp4, active compounds read low", "result": 1.05}, {"measurement": "normalized growth", "setting": "locus YPL106C, strain sse1, active compounds read low", "result": 1.02}, {"measurement": "normalized growth", "setting": "locus YPL240C, strain hsp82, active compounds read low", "result": 1.01}, {"measurement": "normalized growth", "setting": "locus YPL256C, strain CLN2, active compounds read low", "result": 1.01}]}, {"smiles": "CC[C@H](C)C(=O)O[C@H]1CCC=C2C=C[C@H](C)[C@H](CC[C@@H]3C[C@@H](O)CC(=O)O3)[C@H]21", "values": [{"measurement": "normalized growth", "setting": "locus YAL040C, strain CLN3, active compounds read low", "result": 1.01}, {"measurement": "normalized growth", "setting": "locus YCL061C, strain MRC1 (second series), active compounds read low", "result": 0.995}, {"measurement": "normalized growth", "setting": "locus YDR363W, strain ESC2, active compounds read low", "result": 1.02}, {"measurement": "normalized growth", "setting": "locus YER002W, strain NOP16, active compounds read low", "result": 0.976}, {"measurement": "normalized growth", "setting": "locus YJR075W, strain HOC1, active compounds read low", "result": 0.988}, {"measurement": "normalized growth", "setting": "locus YNL128W, strain TEP1, active compounds read low", "result": 0.947}, {"measurement": "normalized growth", "setting": "locus YNL175C, strain NOP13, active compounds read low", "result": 0.985}, {"measurement": "normalized growth", "setting": "locus YNL197C, strain WHI3, active compounds read low", "result": 0.987}, {"measurement": "normalized growth", "setting": "locus YNL224C, strain SQS1, active compounds read low", "result": 0.98}, {"measurement": "normalized growth", "setting": "locus YNL322C, strain KRE1, active compounds read low", "result": 0.995}, {"measurement": "normalized growth", "setting": "locus YOR083W, strain WHI5 (second series), active compounds read low", "result": 0.999}, {"measurement": "normalized growth", "setting": "locus YPL241C, strain CIN2, active compounds read low", "result": 0.994}]}]}
